Source: PubChem
Only some compounds are listed: those with a hit (about 2.4% of all), similar ones and a draw of the others.
NFkB SMM: binders of NF-kB p50 subunit, primary screen, biochemical, small molecule microarray, anti-His fluorescence; calls only; anti-His fluorescence binding; Nuclear factor NF-kappa-B p105 subunit (Homo sapiens), P19838; AID 624139, 2012; 17,000 compounds, 1.3% hits;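 active means spot fluorescence over background significantly raised, with a chance value under 7% in all four replicate spots of the compound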;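 further: probe protein is his-tagged human p50 processed subunit at 1 µg/ml; raw spot fluorescence signals with no normalization applied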
Target sequence (P19838 1-433 limits assumed): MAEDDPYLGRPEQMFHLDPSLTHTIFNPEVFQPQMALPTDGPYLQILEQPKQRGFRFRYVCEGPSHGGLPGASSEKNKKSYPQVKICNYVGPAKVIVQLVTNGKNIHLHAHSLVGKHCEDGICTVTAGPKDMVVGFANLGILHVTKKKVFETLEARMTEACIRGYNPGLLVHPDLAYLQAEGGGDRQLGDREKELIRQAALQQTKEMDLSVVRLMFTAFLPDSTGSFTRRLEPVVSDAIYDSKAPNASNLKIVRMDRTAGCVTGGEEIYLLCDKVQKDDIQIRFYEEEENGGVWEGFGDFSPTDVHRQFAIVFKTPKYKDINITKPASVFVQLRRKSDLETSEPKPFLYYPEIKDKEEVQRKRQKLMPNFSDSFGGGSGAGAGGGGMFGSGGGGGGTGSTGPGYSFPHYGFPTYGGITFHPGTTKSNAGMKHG
p53 mut binder: binders of human mutant p53, primary screen, biochemical, small molecule microarray, anti-GST fluorescence. small molecule microarray binding. mutant tumor protein p53 (GST-tagged), Homo sapiens. calls only. 17,000 compounds, 0.4% hits;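 active means compounds whose four printed spots each glow above background more than chance allows, each with a p-value under 7%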
c-Myc SMM: binders of human c-Myc, primary screen, biochemical, small molecule microarray, anti-His fluorescence; Myc proto-oncogene protein (Homo sapiens), P01106; His-c-Myc binding; calls only; 17,000 compounds, 1.5% hits;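 active means spot fluorescence over background with P-value below 7% in all four replicate spots, showing protein binding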;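 further: score is binary with 100 for all four spots passing and 0 otherwise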
STAT3 binder: STAT3 binders, primary screen, biochemical, small molecule microarray, single point, set 2; AID 624138, 2012; 17,000 compounds, 0.2% hits; His-STAT3 binding, anti-His fluorescence; calls only;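 active means compounds whose four printed spots each show fluorescence over background unusually high for their array block, chance value under 7%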
Starred values were filed as active, the others as inactive.

For C=CCOC(=O)[C@H]1[C@@H]2C(=O)O[C@@H](c3ccccc3)[C@@H](c3ccccc3)N2[C@@H](c2ccc(OCCOC(=O)[C@@H]3C[C@@H]4C(=O)N5CCC[C@H]5C(=O)N4[C@@H]3c3ccc(O)cc3)cc2)[C@]12C(=O)Nc1ccc(I)cc12 the results were NFkB SMM inactive, p53 mut binder inactive, c-Myc SMM inactive and STAT3 binder inactive.
Screening C[C@H](CO)N1C[C@H](C)[C@H](CN(C)C(=O)c2ccccc2)OCCCC[C@H](C)Oc2ccc(NC(=O)Nc3ccc4c(c3)OCO4)cc2C1=O returned NFkB SMM inactive, p53 mut binder active, c-Myc SMM active and STAT3 binder inactive.
Screening OCCN(CCO)Cc1ccc(Br)cc1 returned NFkB SMM inactive, p53 mut binder active, c-Myc SMM inactive and STAT3 binder inactive.
`COc1cccc2cc(C(=O)C3C(=O)C(=O)N(c4nc(C)c(C)s4)C3c3ccco3)oc12` (stereo not given) gave NFkB SMM inactive, p53 mut binder inactive, c-Myc SMM active and STAT3 binder inactive.
Screening C=CCNC(=O)[C@@H]1[C@H]2C(=O)O[C@H](c3ccccc3)[C@H](c3ccccc3)N2[C@H](c2ccc(O)cc2)[C@@]12C(=O)Nc1ccc(C#CCCO)cc12 returned NFkB SMM inactive, p53 mut binder inactive, c-Myc SMM inactive and STAT3 binder inactive.
C[C@H]1CCCCO[C@H](CN(C)C(=O)Nc2ccc(C(F)(F)F)cc2)[C@@H](C)CN([C@@H](C)CO)C(=O)c2cc(NS(C)(=O)=O)ccc2O1 was read as NFkB SMM active, p53 mut binder inactive, c-Myc SMM active and STAT3 binder active.
COc1ccc(C(=O)CSc2nc3ccccc3c(=O)[nH]2)cc1OC was read as NFkB SMM inactive, p53 mut binder inactive, c-Myc SMM inactive and STAT3 binder inactive.
C[C@@H]1CCCCO[C@H](CN(C)Cc2ccncc2)[C@H](C)CN([C@H](C)CO)C(=O)c2cc(NC(=O)Nc3cccc4ccccc34)ccc2O1 was read as NFkB SMM inactive, p53 mut binder inactive, c-Myc SMM inactive and STAT3 binder inactive.
For C=CCN1Cc2ccccc2[C@@H]2OC(c3ccc(OCCCO)cc3)=N[C@]2(CCC(=O)OC(C)(C)C)C1=O the results were NFkB SMM active, p53 mut binder inactive, c-Myc SMM inactive and STAT3 binder inactive.
`C=CCOC(=O)C1=C[C@H](c2coc3ccccc3c2=O)C[C@H](OCc2ccc(CO)cc2)O1` gave NFkB SMM inactive, p53 mut binder inactive, c-Myc SMM active and STAT3 binder inactive.
Screening O=C(O)CCN1C(=O)c2cccc3c([N+](=O)[O-])ccc(c23)C1=O returned NFkB SMM inactive, p53 mut binder inactive, c-Myc SMM active and STAT3 binder inactive.
For COC(=O)CNC(=O)c1cc2cc(Cl)ccc2oc1=O the results were NFkB SMM inactive, p53 mut binder inactive, c-Myc SMM inactive and STAT3 binder inactive.
`S=C(NCC1CCCO1)Nc1cnn(Cc2ccc(Cl)cc2)c1` (stereo not given) gave NFkB SMM inactive, p53 mut binder inactive, c-Myc SMM active and STAT3 binder inactive.
`C[C@H](CO)N1C[C@H](C)[C@H](CN(C)C(=O)Nc2ccc(C(F)(F)F)cc2)Oc2c(NS(=O)(=O)c3cccs3)cccc2C1=O` gave NFkB SMM inactive, p53 mut binder inactive, c-Myc SMM inactive and STAT3 binder inactive.
`CC1OC(OC2C(OC3C(O[C@H]4CC[C@@]5(C)C(CC[C@]6(C)C5CC=C5C7CC(C)(C)CC(O)[C@]7(C)CC[C@]56C)C4(C)C)OC(C(=O)O)C(O)C3O)OCC(O)C2O)C(O)C(O)C1O` (stereo not given in full) gave NFkB SMM active, p53 mut binder inactive, c-Myc SMM active and STAT3 binder inactive.
CCCN(C)C[C@H]1OCCCC[C@@H](C)Oc2ccc(NS(=O)(=O)c3ccc(Cl)cc3)cc2C(=O)N([C@@H](C)CO)C[C@H]1C was read as NFkB SMM inactive, p53 mut binder inactive, c-Myc SMM inactive and STAT3 binder inactive.
`O=C(CN1C(=O)C2C3CCC(C3)C2C1=O)Nc1cccc(C(=O)O)c1` (stereo not given) gave NFkB SMM inactive, p53 mut binder inactive, c-Myc SMM inactive and STAT3 binder inactive.
`CC(C)NC(=O)N(C)C[C@@H]1OCCCC[C@H](C)Oc2ccc(NC(=O)Nc3ccc(C(F)(F)F)cc3)cc2C(=O)N([C@@H](C)CO)C[C@@H]1C` gave NFkB SMM active, p53 mut binder inactive, c-Myc SMM active and STAT3 binder inactive.
For C[C@H](CO)N1C[C@H](C)[C@@H](CN(C)C(=O)Nc2ccccc2)Oc2ccc(NS(C)(=O)=O)cc2CC1=O the results were NFkB SMM inactive, p53 mut binder inactive, c-Myc SMM inactive and STAT3 binder inactive.
Screening COC(=O)C(CC#Cc1ccc2c(c1)[C@]1(C(=O)N2)[C@H](C(=O)N2CCCCCCC2)[C@H]2C(=O)O[C@H](c3ccccc3)[C@H](c3ccccc3)N2[C@@H]1c1ccc(OCCO)cc1)C(=O)OC returned NFkB SMM inactive, p53 mut binder active, c-Myc SMM inactive and STAT3 binder inactive.
C[C@H]1CN([C@@H](C)CO)C(=O)Cc2cc(NC(=O)Nc3ccc(F)cc3)ccc2O[C@H]1CN(C)CC1CC1 was read as NFkB SMM inactive, p53 mut binder inactive, c-Myc SMM inactive and STAT3 binder active.
`Cc1cc(NC(=O)C2CC(c3cccc(Br)c3)=NO2)n(-c2ccccc2)n1` (stereo not given) gave NFkB SMM inactive, p53 mut binder inactive, c-Myc SMM inactive and STAT3 binder inactive.
For Cc1ccc(C(=O)CC(C(=O)O)n2ccc(C)n2)cc1 (stereo not given) the results were NFkB SMM active, p53 mut binder inactive, c-Myc SMM active and STAT3 binder inactive.
C[C@H](CO)N1C[C@H](C)[C@H](CN(C)C)OCCCC[C@H](C)Oc2ccc(NC(=O)C3CCCCC3)cc2C1=O was read as NFkB SMM inactive, p53 mut binder inactive, c-Myc SMM inactive and STAT3 binder inactive.
Screening Cc1noc(C)c1S(=O)(=O)Nc1ccc2c(c1)CC(=O)N([C@@H](C)CO)C[C@H](C)[C@H](CN(C)Cc1ccc(-c3ccccc3)cc1)O2 returned NFkB SMM inactive, p53 mut binder inactive, c-Myc SMM inactive and STAT3 binder inactive.
C[C@H]1CCCCO[C@@H](CN(C)CC2CCCCC2)[C@@H](C)CN([C@@H](C)CO)C(=O)c2cc(NC(=O)C3CCCCC3)ccc2O1 was read as NFkB SMM active, p53 mut binder inactive, c-Myc SMM inactive and STAT3 binder inactive.
